Assay outcomes (PubChem BioAssay)
CRFBP-R2 agonist – CRF-BP/CRF-R2 complex agonism | HEK293 CRF-R2/CRF-BP, calcium dye fluorescence (FLIPR); percent of saturating CRF peptide response | actives 0.46% (n = 350,000) | activation, % at 13.2 µM;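 active = activation of at least 50%, plus an integration ratio under a set limit after plate pattern correction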;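 note: plate controls were neutral control wells without compound for no effect and CRF at EC100 for full effect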
RTF Ca sens act – cardiac RTF calcium sensitization; activation, % at 7.2 µM; actives 0.24% (n = 340,000); IANBD-labeled TnC RTF fluorescence at EC20 calcium; 0% EC20 calcium, 100% full calcium; P19429+P45379; AID 493008;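 active = activation above the mean over all tested compounds plus 3 SD, cut at about 30% in these data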;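 note: rise in fluorescence read as greater calcium sensitivity of cardiac thin filaments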
RTF Ca sens inh – cardiac RTF calcium desensitization; P19429+P45379; IANBD-labeled cardiac RTF, Ca2+ fluorescence; inhibition, % at 7.15 µM; actives 0.12% (n = 340,000);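 active = inhibition above the mean inhibition of all tested compounds plus 3 SD, cut at about 17% in these data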;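 note: assay run at fixed EC70 calcium of 1.6 mM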
CRFBP-R2 block – blocks CRF-induced signaling of the CRF-BP/CRF-R2 complex | AID 588475 | inhibition, % at 11.8 µM | actives 0.59% (n = 350,000) | HEK293 CRF-R2/CRF-BP, CRF-induced calcium fluorescence;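 active = inhibition of the ligand-induced calcium signal above about 50% at the single tested concentration, limit read from the data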
Myeloid diff MLP – myeloid differentiation induction. calls only at 10 µM. ER-HoxA9 myeloid progenitors, lysozyme-GFP differentiation, flow cytometry. actives 1% (n = 360,000);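 active = normalized GFP-positive differentiation at or above the plate's own cutoff, the solvent-only control mean plus 3 SD; inconclusive = no clear call, values can overlap the other calls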;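 note: cells exposed to compound for four days before flow analysis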
* marks the source's active call; other numbers are inactive results; ! = not active in a repeat. Most compounds without a hit are left out; they make up all but 2.2% or so of the library.

COc1ccc(NC(=O)/C(C#N)=C\c2ccc(N3CCOCC3)o2)cc1 was read as CRFBP-R2 agonist 223*, RTF Ca sens act 135*, RTF Ca sens inh -161, CRFBP-R2 block -279 and Myeloid diff MLP inactive.
Screening Cc1ccc(OCC(=O)Nc2ccc(N3CCN(C(=O)c4ccco4)CC3)cc2)cc1C returned CRFBP-R2 agonist 0, RTF Ca sens act -3, RTF Ca sens inh -4, CRFBP-R2 block 4 and Myeloid diff MLP active.
`CCOC(=O)c1cn(-c2ccc([N+](=O)[O-])cc2)c2cc(Cl)c([N+](=O)[O-])cc2c1=O` gave CRFBP-R2 agonist -2, RTF Ca sens act 8, RTF Ca sens inh 3, CRFBP-R2 block 0 and Myeloid diff MLP active.
CC1CCc2c(sc(NC(=O)CSc3nc(N)cc(=O)[nH]3)c2C(N)=O)C1 (stereo not drawn) was read as CRFBP-R2 agonist 0, RTF Ca sens act -16, RTF Ca sens inh 7, CRFBP-R2 block 6 and Myeloid diff MLP inactive.
For CCCCCCSc1cc(-c2nc3cc(C)ccn3c2NCCCC)ccc1OC the results were CRFBP-R2 agonist 1, RTF Ca sens act 11, RTF Ca sens inh 12, CRFBP-R2 block 1 and Myeloid diff MLP active!.
CCOCCn1ccc2c(OCC(=O)Nc3ccc(OC)cc3OC)cccc2c1=O was read as CRFBP-R2 agonist -4, RTF Ca sens act 0, RTF Ca sens inh -13, CRFBP-R2 block 2 and Myeloid diff MLP active.
Screening O=S(=O)(Cc1ccccc1)Nc1ccc(F)cc1 returned CRFBP-R2 agonist 2, RTF Ca sens act 3, RTF Ca sens inh -6, CRFBP-R2 block -10 and Myeloid diff MLP inactive.
For O=[N+]([O-])c1ccc(N=Nc2ccc(O)c3ccccc23)cc1 the results were CRFBP-R2 agonist 1, RTF Ca sens act 0, RTF Ca sens inh -10, CRFBP-R2 block 12 and Myeloid diff MLP active.
`COc1ccc(S(=O)(=O)N2CCCCC2)cc1NC(=O)C1CC1C` (stereo not drawn) gave CRFBP-R2 agonist -1, RTF Ca sens act 0, RTF Ca sens inh -10, CRFBP-R2 block 0 and Myeloid diff MLP inactive.
For COc1ccccc1C(=O)NC(CCSC)C(=O)NCc1ccncc1 (stereo not drawn) the results were CRFBP-R2 agonist 1, RTF Ca sens act 2, RTF Ca sens inh 8, CRFBP-R2 block 4 and Myeloid diff MLP inactive.
For Cc1cc(C)nc(SCc2nnc(SCc3ccc([N+](=O)[O-])cc3)n2Cc2ccco2)n1 the results were CRFBP-R2 agonist -1, RTF Ca sens act 1, RTF Ca sens inh -11, CRFBP-R2 block 79* and Myeloid diff MLP inactive.
COC(=O)[C@H]1C[C@H]2[C@@H]3CC[C@H]4C[C@@H](OC)CC[C@]4(C)[C@H]3CC[C@]2(C)[C@@]2(CCCO2)O1 was read as CRFBP-R2 agonist 5, RTF Ca sens act 2, RTF Ca sens inh -10, CRFBP-R2 block -11 and Myeloid diff MLP inactive.
For Fc1ccc(/C=N/N2CCN(Cc3ccccc3)CC2)cc1 the results were CRFBP-R2 agonist 2, RTF Ca sens act -6, RTF Ca sens inh -9, CRFBP-R2 block 0 and Myeloid diff MLP inactive.
`O=C(NNC1=C(C(=O)C(F)(F)F)CCC1)c1cccc(Cl)c1` gave CRFBP-R2 agonist 13, RTF Ca sens act 2, RTF Ca sens inh 2, CRFBP-R2 block 55* and Myeloid diff MLP inactive.
Screening Oc1ccc(Br)cc1-c1cc(-c2ccccc2)n[nH]1 returned CRFBP-R2 agonist 1, RTF Ca sens act -5, RTF Ca sens inh 11, CRFBP-R2 block -4 and Myeloid diff MLP inactive.
Screening COc1ccc(NC(=O)CNC(=O)c2ccc([N+](=O)[O-])cc2)cc1 returned CRFBP-R2 agonist 1, RTF Ca sens act -1, RTF Ca sens inh 1, CRFBP-R2 block -2 and Myeloid diff MLP inactive.
CCCCNc1nc(NCc2ccccc2)nc2ccccc12 was read as Myeloid diff MLP active.
COc1ccc(CCn2c(=O)c3cccnc3n(Cc3cccc([N+](=O)[O-])c3)c2=O)cc1OC was read as CRFBP-R2 agonist -3, RTF Ca sens act -3, RTF Ca sens inh -14, CRFBP-R2 block 52* and Myeloid diff MLP inactive.
For O=C(NCc1ccc2c(c1)OCO2)c1ccc(Br)cc1 the results were CRFBP-R2 agonist -4, RTF Ca sens act -2, RTF Ca sens inh 3, CRFBP-R2 block 4 and Myeloid diff MLP inactive.
For CC(Oc1ccc(Cl)cc1)C(=O)NNC(=S)NC(=O)c1ccco1 (stereo not drawn) the results were CRFBP-R2 agonist 135*, RTF Ca sens act -1, RTF Ca sens inh -2, CRFBP-R2 block -47 and Myeloid diff MLP inactive.
Cc1csc(NC(=O)CSc2nnc(NC(=O)COc3ccc(Cl)cc3)s2)n1 was read as CRFBP-R2 agonist 8, RTF Ca sens act 1, RTF Ca sens inh -3, CRFBP-R2 block 13 and Myeloid diff MLP inactive.
CC1(C)CN(c2ccc(Br)cc2)C(=O)[C@H]1CC(=O)Nc1ccccc1 was read as CRFBP-R2 agonist 3, CRFBP-R2 block -1 and Myeloid diff MLP inactive.
Screening COc1ccccc1Nc1ncnc2c1c(C)c(C)n2CCO returned CRFBP-R2 agonist -3, RTF Ca sens act 0, RTF Ca sens inh 6, CRFBP-R2 block 10 and Myeloid diff MLP inactive.
Screening CCCCn1c(NC(=O)c2ccco2)c(S(=O)(=O)c2ccc(C)cc2)c2nc3ccccc3nc21 returned CRFBP-R2 agonist 15, RTF Ca sens act 13, RTF Ca sens inh -10, CRFBP-R2 block 2 and Myeloid diff MLP active.
Cc1ccc(NC(=O)CSc2nnc(Cn3cnc4ccccc43)o2)cc1 was read as CRFBP-R2 agonist 0, RTF Ca sens act -4, RTF Ca sens inh 7, CRFBP-R2 block 0 and Myeloid diff MLP inactive.
`CCCN1C(=O)S/C(=C/c2ccc(N3CCOCC3)o2)C1=O` gave CRFBP-R2 agonist 61*, RTF Ca sens act 189*, RTF Ca sens inh -202, CRFBP-R2 block -29 and Myeloid diff MLP inconclusive.
Screening c1ccc2[nH]c3cc4ncnc4cc3nc2c1 returned CRFBP-R2 agonist 28, RTF Ca sens act 58*, RTF Ca sens inh -48, CRFBP-R2 block -21 and Myeloid diff MLP inactive.
`Cn1c(=O)n(C)c2cc(S(=O)(=O)Nc3cc(Cl)ccc3O)ccc21` gave CRFBP-R2 agonist 1, RTF Ca sens act 4, RTF Ca sens inh -2, CRFBP-R2 block 103* and Myeloid diff MLP inactive.
Screening COc1ccccc1CN1CCCC(N2CCN(c3ccccc3OC)CC2)C1 (stereo not drawn) returned CRFBP-R2 agonist -1, RTF Ca sens act -2, RTF Ca sens inh -7, CRFBP-R2 block 2 and Myeloid diff MLP inactive.
